Results on four molecules are retold here after publication PMC11062922 (Nature Chemical Biology, 2023).

One assay relates to ACVR1. More on the design: species or system human, MV4-11 + K-562 + COLO205 + SK-N-BE2 + OVCAR-8. The note with it: read-out: apparent Kd; compound concentrations:100 nM and 1000 nM (sheet 'Samples'); n = 1.
The test system of the next assay is CDK16. Further details: species or system human, MV4-11 + K-562 + COLO205 + SK-N-BE2 + OVCAR-8. The following applies: read-out: apparent Kd; compound concentrations:100 nM and 1000 nM (sheet 'Samples'); n = 1.
Another assay deals with CDK17. Further details: species or system human, MV4-11 + K-562 + COLO205 + SK-N-BE2 + OVCAR-8. The following applies: read-out: apparent Kd; compound concentrations:100 nM and 1000 nM (sheet 'Samples'); n = 1.
For the next assay, the system named is CDK6. Further details: species or system human, MV4-11 + K-562 + COLO205 + SK-N-BE2 + OVCAR-8. The note with it: read-out: apparent Kd; compound concentrations:100 nM and 1000 nM (sheet 'Samples'); n = 1.
For the next assay, the system named is CDK9. Further details: species or system human, MV4-11 + K-562 + COLO205 + SK-N-BE2 + OVCAR-8. The following applies: read-out: apparent Kd; compound concentrations:100 nM and 1000 nM (sheet 'Samples'); n = 1.
Another assay relates to EIF2AK1. More on the design: species or system human, MV4-11 + K-562 + COLO205 + SK-N-BE2 + OVCAR-8. The following applies: read-out: apparent Kd; compound concentrations:100 nM and 1000 nM (sheet 'Samples'); n = 1.
For a further assay, the system named is GSK3A. Further details: species or system human, MV4-11 + K-562 + COLO205 + SK-N-BE2 + OVCAR-8. The note with it: read-out: apparent Kd; compound concentrations:100 nM and 1000 nM (sheet 'Samples'); n = 1.
The next assay concerns GSK3B. Further details: species or system human, MV4-11 + K-562 + COLO205 + SK-N-BE2 + OVCAR-8. The following applies: read-out: apparent Kd; compound concentrations:100 nM and 1000 nM (sheet 'Samples'); n = 1.
The subject of a further assay is ICK. More on the design: species or system human, MV4-11 + K-562 + COLO205 + SK-N-BE2 + OVCAR-8. The note with it: read-out: apparent Kd; compound concentrations:100 nM and 1000 nM (sheet 'Samples'); n = 1.
Another assay concerns MAPK7. More on the design: species or system human, MV4-11 + K-562 + COLO205 + SK-N-BE2 + OVCAR-8. The note with it: read-out: apparent Kd; compound concentrations:100 nM and 1000 nM (sheet 'Samples'); n = 1.
The subject of the next assay is PDGFRB. Further details: species or system human, MV4-11 + K-562 + COLO205 + SK-N-BE2 + OVCAR-8. The note with it: read-out: apparent Kd; compound concentrations:100 nM and 1000 nM (sheet 'Samples'); n = 1.
The next assay deals with PIM2. More on the design: species or system human, MV4-11 + K-562 + COLO205 + SK-N-BE2 + OVCAR-8. The following applies: read-out: apparent Kd; compound concentrations:100 nM and 1000 nM (sheet 'Samples'); n = 1.
A further assay concerns TAOK2. More on the design: species or system human, MV4-11 + K-562 + COLO205 + SK-N-BE2 + OVCAR-8. The note with it: read-out: apparent Kd; compound concentrations:100 nM and 1000 nM (sheet 'Samples'); n = 1.
A further assay deals with ACVR1B. More on the design: species or system human, MV4-11 + K-562 + COLO205 + SK-N-BE2 + OVCAR-8. The following applies: read-out: apparent Kd, n = 1.
In another assay the test system is NQO2. More on the design: species or system human, MV4-11 + K-562 + COLO205 + SK-N-BE2 + OVCAR-8. The following applies: read-out: apparent Kd; compound concentrations:100 nM and 1000 nM (sheet 'Samples'); n = 1.
For the next assay, the system named is TGFBR1. More on the design: species or system human, MV4-11 + K-562 + COLO205 + SK-N-BE2 + OVCAR-8. The following applies: read-out: apparent Kd; compound concentrations:100 nM and 1000 nM (sheet 'Samples'); n = 1.
The next assay relates to TGFBR2. More on the design: species or system human, MV4-11 + K-562 + COLO205 + SK-N-BE2 + OVCAR-8. The following applies: read-out: apparent Kd; compound concentrations:100 nM and 1000 nM (sheet 'Samples'); n = 1.
In the next assay the test system is TNIK. Further details: species or system human, MV4-11 + K-562 + COLO205 + SK-N-BE2 + OVCAR-8. The note with it: read-out: apparent Kd; compound concentrations:100 nM and 1000 nM (sheet 'Samples'); n = 1.
A further assay deals with DDR1. More on the design: species or system human, MV4-11 + K-562 + COLO205 + SK-N-BE2 + OVCAR-8. The following applies: read-out: apparent Kd; compound concentrations: 100 nM and 1000 nM (sheet 'Samples'), CATDS: 0.15549636172905901; n = 1.
In the next assay the test system is JAK2. Further details: species or system human, MV4-11 + K-562 + COLO205 + SK-N-BE2 + OVCAR-8. The note with it: read-out: apparent Kd; compound concentrations: 100 nM and 1000 nM (sheet 'Samples'), CATDS: 0.70328815445029103; n = 1.
Another assay relates to MAPK14. More on the design: species or system human, MV4-11 + K-562 + COLO205 + SK-N-BE2 + OVCAR-8. The note with it: read-out: apparent Kd; compound concentrations: 100 nM and 1000 nM (sheet 'Samples'), CATDS: 0.189242383322658; n = 1.
A further assay relates to NLK. Further details: species or system human, MV4-11 + K-562 + COLO205 + SK-N-BE2 + OVCAR-8. The following applies: read-out: apparent Kd; compound concentrations: 100 nM and 1000 nM (sheet 'Samples'), CATDS: 0.152320021786015; n = 1.
In a further assay the test system is ADCK3. More on the design: species or system human, MV4-11 + K-562 + COLO205 + SK-N-BE2 + OVCAR-8. The following applies: read-out: apparent Kd; compound concentrations: 100 nM and 1000 nM (sheet 'Samples'), CATDS: 0.16868464966378999; n = 1.
A further assay concerns IRAK3. Further details: species or system human, MV4-11 + K-562 + COLO205 + SK-N-BE2 + OVCAR-8. The note with it: read-out: apparent Kd; compound concentrations: 100 nM and 1000 nM (sheet 'Samples'), CATDS: 0.24255292072304399; n = 1.
For a further assay, the system named is LIMK1. Further details: species or system human, MV4-11 + K-562 + COLO205 + SK-N-BE2 + OVCAR-8. The note with it: read-out: apparent Kd; compound concentrations: 100 nM and 1000 nM (sheet 'Samples'), CATDS: 0.14732071058877899; n = 1.
The next assay deals with NEK1. Further details: species or system human, MV4-11 + K-562 + COLO205 + SK-N-BE2 + OVCAR-8. The note with it: read-out: apparent Kd; compound concentrations: 100 nM and 1000 nM (sheet 'Samples'), CATDS: 0.13907038524561799; n = 1.
Another assay has as its system NUAK2. More on the design: species or system human, MV4-11 + K-562 + COLO205 + SK-N-BE2 + OVCAR-8. The note with it: read-out: apparent Kd; compound concentrations: 100 nM and 1000 nM (sheet 'Samples'), CATDS: 0.15992761786182699; n = 1.
The next assay has as its target Q6ZSR9 (human, UniProt Q6ZSR9). Further details: species or system MV4-11 + K-562 + COLO205 + SK-N-BE2 + OVCAR-8. The note with it: read-out: apparent Kd; compound concentrations: 100 nM and 1000 nM (sheet 'Samples'), CATDS: 0.17489786753405201; n = 1.

Like-named read-outs stand apart in the source and are kept apart here.

Chain of Q6ZSR9 (Q6ZSR9 whole entry, looked up): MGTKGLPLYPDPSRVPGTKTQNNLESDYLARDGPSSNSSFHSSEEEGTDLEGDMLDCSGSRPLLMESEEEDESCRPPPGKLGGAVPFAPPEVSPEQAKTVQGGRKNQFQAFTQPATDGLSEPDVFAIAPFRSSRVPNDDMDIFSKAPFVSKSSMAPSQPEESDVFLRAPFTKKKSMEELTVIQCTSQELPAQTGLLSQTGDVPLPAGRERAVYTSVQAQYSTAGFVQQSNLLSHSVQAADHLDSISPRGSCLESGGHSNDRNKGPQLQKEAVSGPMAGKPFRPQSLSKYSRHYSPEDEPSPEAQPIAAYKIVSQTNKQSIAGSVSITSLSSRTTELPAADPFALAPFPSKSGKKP

Take `CCN1CCN(CCCC(=O)Nc2n[nH]c3nc(-c4ccc(O)cc4)c(Br)cc23)CC1` [SB-731579]: the potency estimated from few doses with ACVR1 is 914 nM; in the assay with CDK16 it was 1220 nM; with CDK17 it was 986 nM; in the assay on CDK6, 1070 nM; in the assay on CDK9, 1180 nM; with EIF2AK1, 201 nM. Besides, the potency estimated from few doses with GSK3A is 4.8 nM; in the assay on GSK3B, 20.1 nM; with ICK, 1420 nM; with MAPK7, 1360 nM; in the assay with PDGFRB, 145 nM; in the assay with PIM2, 557 nM. In addition, the potency estimated from few doses with TAOK2 is 1350 nM.
As to `COc1ccc(-c2cc(-c3c[nH]nc3-c3ccccn3)ccn2)cc1` [GW679410X], the potency estimated from few doses in the assay with ACVR1B (compound concentrations:100 nM and 1000 nM (sheet 'Samples')) was 686 nM; in the assay with NQO2 it was 168 nM; in the assay on TGFBR1, 170 nM; with TGFBR2 it was 1290 nM; in the assay on TNIK it was 1140 nM.
As to `COc1ccc(-c2nn3ncccc3c2-c2ccnc(Nc3ccc(F)c(F)c3)n2)cc1` [GW827396X], the potency estimated from few doses with ACVR1B (compound concentrations: 100 nM and 1000 nM (sheet 'Samples'), CATDS: 0.188759897575135) was 1020 nM; with DDR1, 1770 nM; with JAK2 it was 73 nM; in the assay with MAPK14, 1010 nM; with NLK, 1900 nM.
In the case of `COc1cc(Nc2nccc(N3CCC(NC(=O)Nc4cccc(C(C)=O)c4)C3)n2)cc(OC)c1OC` (centres unmarked) [GSK1379753A], the potency estimated from few doses in the assay with ADCK3 was 1380 nM; in the assay on IRAK3 it was 726 nM; with LIMK1, 1850 nM; in the assay with NEK1, 2140 nM; in the assay on NUAK2, 1540 nM; with Q6ZSR9 it was 1280 nM.
